Several values for one entry are separate records, joined by “and”; a condition that tells them apart may be missing. Identical values can stand only once. For some assays here: Potency and affinity values are given separately. Activity calls are given as the source filed them.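 Rule for the calls, unless noted: active = thallium flux through the channel raised or lowered by more than 3 SD from vehicle-only wells, actives on both sides; inactive = the rest.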
Columns and labels:
[1] = hESC survival regulators, cell-based (AID 493140; call rule not given here;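 note: cells exposed to compounds for four days before counting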); conditions: human embryonic stem cell survival screen; stronger effect = higher value
[2] = tested on: Hepatitis C virus NS3 helicase; assay: HCV NS3 helicase inhibitors, primary screen, biochemical, fluorescence polarization, LOPAC1280 library (AID 687035; in the data active = inhibition above about 37%); conditions: Purified HCV NS3 helicase, Cy5-dT15 ssDNA binding fluorescence polarization; stronger effect = higher value; concentration not given here
[3] = Cy5 fluorescence interference with SSB-bound oligo, artefact control for HCV NS3 helicase inhibitor project, biochemical, NIH Clinical Collection, E. coli SSB (AID 743268; call rule not given here)
[4] = modulation of C. elegans fzo-1 (AID 1259413; call rule not given here;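 note: fzo-1 mutant C. elegans worms in liquid wells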); conditions: C. elegans fzo-1 modulator screen, mean read-out; stronger effect = higher value
[5] = viability rescue of complex I mutant cybrids, primary screen, cell-based, galactose medium, ATP luminescence (AID 1645843;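 active = z-score of at least 1.8 in each of two replicates, scored against plate mean and spread of sample wells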;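 note: positive z means more ATP and so rescue of galactose-driven cybrid death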); conditions: complex I mutant cybrid cells, 72 h, stronger effect = higher value
F380Y/beta1 = assay: modulators of BK channel variants, profiling panel, selectivity assay, cell-based, U2OS BacMam, thallium flux, beta subunits (AID 1259406); conditions: at 30 µM;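 note: initial slope of Thallos dye fluorescence rise after thallium is added; log ratio against the mean of 0.3% DMSO vehicle wells on the same plate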
F380Y/beta4 = assay: as above; conditions: at 30 µM
R275C = assay: as above; conditions: at 30 µM
R275C/beta1 = assay: as above; conditions: at 30 µM
R275C/beta2Delta = assay: as above; conditions: at 30 µM
R275C/beta4 = assay: as above; conditions: at 30 µM
R275C/Slo1WT/beta2 = assay: as above; conditions: at 30 µM
[6] = polyglutamine-triggered caspase-3 activation inhibitors, cell-based (AID 1583); conditions: polyglutamine-induced caspase-3 activation, cell assay; stronger effect = higher value;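 tested at 10 µM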
[7] = suppressors of polyQ aggregation in yeast, 75Q-TubU reporter (AID 1593); conditions: Yeast 75Q polyglutamine aggregation reporter
[8] = rescue of polyQ-huntingtin neuronal dysfunction in worms, whole organism, C. elegans mechanosensory neurons, N-terminal huntingtin (AID 1599); conditions: touch response, stronger effect = higher value
[9] = inhibitors of mitochondrial cytochrome c release, biochemical, purified mitochondria (AID 1603); conditions: stronger effect = lower value;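 note: mouse liver mitochondria challenged with calcium chloride; signal normalized to the plate average as 100%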
[10] = inhibitors of polyQ protein aggregation (AID 1604); conditions: polyglutamine-induced protein aggregation inhibition assay; stronger effect = higher value; tested at 2.5 µM
[11] = enhancers of glutamate uptake in motor neurons, MN-1 cell line (AID 1612); conditions: MN-1 motor neuron cells, stronger effect = higher value;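 note: tested at 1 µM final; 0% = mean of DMSO vehicle wells on each plate; positive means more glutamate uptake than control and negative means less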
[12] = suppressors of polyglutamine aggregation in yeast, 75Q-TubH (AID 1616); conditions: S. cerevisiae 75Q-TubH polyglutamine aggregation suppression; stronger effect = higher value
[13] = liver-stage malaria parasite growth inhibition, primary screen, cell-based, HepG2, luciferase luminescence, HepG2 viability (AID 624349; in the data active = parasite load remaining mostly below about 12%, no sharp cut-off; inactive = mostly above about 10%;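 note: 100% = mean of DMSO negative control wells on the same plate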); conditions: P. berghei liver stage in HepG2, luciferase luminescence, concentration not given here; parasite load remaining: stronger effect = lower value; viability: measured here: HepG2 viability without parasites

SMILES: CC(N=C(NC#N)Nc1ccncc1)C(C)(C)C (stereo not drawn)
- survival [1]: 59.8 (inactive)
- inhibition [2]: -5% (inactive)
- fluorescence ratio [3]: 0.97 (inactive)
- mean signal [4]: 282 (inactive)
- z-score [5]: 0.04 (inactive) and -0.155 (inactive) and 0.65 (inactive)
- log fold change Tl+ flux (F380Y/beta1): 0.0184 (inactive)
- log fold change Tl+ flux (F380Y/beta4): 0.00227 (inactive)
- log fold change Tl+ flux (R275C): 0.000868 (inactive)
- log fold change Tl+ flux (R275C/beta1): 0.00651 (inactive)
- log fold change Tl+ flux (R275C/beta2Delta): -0.00406 (inactive)
- log fold change Tl+ flux (R275C/beta4): -0.0193 (inactive)
- log fold change Tl+ flux (R275C/Slo1WT/beta2): -0.0219 (inactive)

SMILES: Cc1ccc(S(=O)(=O)NC(=O)NN2CCCCCC2)cc1
- inhibition [6]: -0.98%
- score [7]: 1.2
- rescue above control [8]: 1.05
- cytochrome c release ratio [9]: 1.07
- inhibition of aggregation [10]: 69.7%
- glutamate uptake change [11]: 14.9%
- aggregation suppression score [12]: 0.918
- survival [1]: 3.17 (inactive)
- inhibition [2]: -1% (inactive)
- fluorescence ratio [3]: 1.04 (inactive)
- mean signal [4]: 286 (inactive)
- z-score [5]: 0.415 (inactive) and 0.635 (inactive) and 0.49 (inactive)
- log fold change Tl+ flux (F380Y/beta1): 0.00805 (inactive)
- log fold change Tl+ flux (F380Y/beta4): -0.0504 (inactive)
- log fold change Tl+ flux (R275C): -0.0622 (inactive)
- log fold change Tl+ flux (R275C/beta1): -0.00502 (inactive)
- log fold change Tl+ flux (R275C/beta2Delta): -0.0116 (inactive)
- log fold change Tl+ flux (R275C/beta4): 0.0645 (inactive)
- log fold change Tl+ flux (R275C/Slo1WT/beta2): -0.0145 (inactive)

SMILES: Nc1nc(N)c2nc(-c3ccccc3)c(N)nc2n1
- inhibition [6]: 13.8%
- score [7]: 1.58
- rescue above control [8]: 4.34
- cytochrome c release ratio [9]: 0.47
- inhibition of aggregation [10]: 52.6%
- glutamate uptake change [11]: 10.7%
- aggregation suppression score [12]: 1.34
- survival [1]: 18.2 (inactive)
- inhibition [2]: -2% (inactive)
- fluorescence ratio [3]: 1.01 (inactive)
- mean signal [4]: 245 (inactive)
- z-score [5]: -0.725 (inactive) and 0.27 (inactive)
- log fold change Tl+ flux (F380Y/beta1): -0.0403 (inactive)
- log fold change Tl+ flux (F380Y/beta4): -0.00497 (inactive)
- log fold change Tl+ flux (R275C): -0.00764 (inactive)
- log fold change Tl+ flux (R275C/beta1): -0.0258 (inactive)
- log fold change Tl+ flux (R275C/beta2Delta): -0.000652 (inactive)
- log fold change Tl+ flux (R275C/beta4): -0.0731 (inactive)
- log fold change Tl+ flux (R275C/Slo1WT/beta2): 0.0101 (inactive)

SMILES: O=C1NC(=O)C(c2ccccc2)(c2ccccc2)N1
- inhibition [6]: 5.01%
- score [7]: 1.42
- rescue above control [8]: 6.5
- cytochrome c release ratio [9]: 0.9
- inhibition of aggregation [10]: 62.8%
- glutamate uptake change [11]: -8.41%
- aggregation suppression score [12]: 1.74
- inhibition [2]: 1% (inactive)
- fluorescence ratio [3]: 1.01 (inactive)
- mean signal [4]: 250 (inactive)
- z-score [5]: 0.08 (inactive) and 1.09 (inactive) and 0.395 (inactive)
- log fold change Tl+ flux (F380Y/beta1): 0.0354 (inactive)
- log fold change Tl+ flux (F380Y/beta4): 0.0289 (inactive)
- log fold change Tl+ flux (R275C): -0.00405 (inactive)
- log fold change Tl+ flux (R275C/beta1): -0.0211 (inactive)
- log fold change Tl+ flux (R275C/beta2Delta): 0.0126 (inactive)
- log fold change Tl+ flux (R275C/beta4): -0.0221 (inactive)
- log fold change Tl+ flux (R275C/Slo1WT/beta2): 0.0271 (inactive)

SMILES: OC(CCN1CCCC1)(c1ccccc1)C1CCCCC1 (stereo not drawn)
- inhibition [6]: 2.81%
- score [7]: 1.52
- rescue above control [8]: 0.33
- cytochrome c release ratio [9]: 0.63
- inhibition of aggregation [10]: 69.2%
- glutamate uptake change [11]: 2.81%
- aggregation suppression score [12]: 1.66
- survival [1]: 7.33 (inactive)
- fluorescence ratio [3]: 1.04 (inactive)
- mean signal [4]: 232 (inactive)
- z-score [5]: -0.65 (inactive)
- log fold change Tl+ flux (F380Y/beta1): 0.0373 (inactive)
- log fold change Tl+ flux (F380Y/beta4): 0.131 (active)
- log fold change Tl+ flux (R275C): 0.00132 (inactive)
- log fold change Tl+ flux (R275C/beta1): 0.0416 (inactive)
- log fold change Tl+ flux (R275C/beta2Delta): -0.0288 (inactive)
- log fold change Tl+ flux (R275C/beta4): 0.068 (inactive)
- log fold change Tl+ flux (R275C/Slo1WT/beta2): -0.0137 (inactive)

SMILES: C=C(CC)C(=O)c1ccc(OCC(=O)O)c(Cl)c1Cl
- inhibition [6]: 6.66%
- score [7]: 0.22
- rescue above control [8]: 6.67
- cytochrome c release ratio [9]: 0.63
- inhibition of aggregation [10]: 30.1%
- glutamate uptake change [11]: 5.34%
- aggregation suppression score [12]: 0.145
- survival [1]: 25.6 (inactive)
- fluorescence ratio [3]: 2.96 (active)
- mean signal [4]: 255 (inactive)
- z-score [5]: -0.85 (inactive) and -0.03 (inactive)
- log fold change Tl+ flux (F380Y/beta1): 0.1 (inactive)
- log fold change Tl+ flux (F380Y/beta4): 0.0312 (inactive)
- log fold change Tl+ flux (R275C): -0.00646 (inactive)
- log fold change Tl+ flux (R275C/beta1): 0.0596 (inactive)
- log fold change Tl+ flux (R275C/beta2Delta): 0.0176 (inactive)
- log fold change Tl+ flux (R275C/beta4): -0.0645 (inactive)
- log fold change Tl+ flux (R275C/Slo1WT/beta2): 0.0108 (inactive)

SMILES: CC(CN1c2ccccc2Sc2ccccc21)N(C)C (stereo not drawn)
- inhibition [6]: -21.1%
- score [7]: 1.87
- rescue above control [8]: 27.9
- cytochrome c release ratio [9]: 0.77
- inhibition of aggregation [10]: 66.7%
- glutamate uptake change [11]: 9.05%
- aggregation suppression score [12]: 1.37
- survival [1]: 1.42 (inactive)
- inhibition [2]: -2% (inactive)
- fluorescence ratio [3]: 0.91 (inactive)
- mean signal [4]: 245 (inactive)
- z-score [5]: -1.14 (inactive) and -0.84 (inactive) and -0.715 (inactive)
- log fold change Tl+ flux (F380Y/beta1): 0.16 (active)
- log fold change Tl+ flux (F380Y/beta4): 0.26 (active)
- log fold change Tl+ flux (R275C): -0.00748 (inactive)
- log fold change Tl+ flux (R275C/beta1): 0.305 (active)
- log fold change Tl+ flux (R275C/beta2Delta): 0.176 (active)
- log fold change Tl+ flux (R275C/beta4): 0.0949 (inactive)
- log fold change Tl+ flux (R275C/Slo1WT/beta2): -0.0568 (inactive)

SMILES: CN(C)CCOC(C)(c1ccccc1)c1ccccn1 (stereo not drawn)
- inhibition [6]: 9.79%
- score [7]: 1.23
- rescue above control [8]: -5.3
- cytochrome c release ratio [9]: 0.7
- inhibition of aggregation [10]: 77%
- glutamate uptake change [11]: 7.08%
- aggregation suppression score [12]: 1.46
- survival [1]: 6.42 (inactive)
- inhibition [2]: -2% (inactive)
- fluorescence ratio [3]: 1.04 (inactive)
- mean signal [4]: 230 (inactive)
- z-score [5]: 0.14 (inactive) and -0.05 (inactive) and 0.35 (inactive)
- log fold change Tl+ flux (F380Y/beta1): -0.0273 (inactive)
- log fold change Tl+ flux (F380Y/beta4): 0.0181 (inactive)
- log fold change Tl+ flux (R275C): -0.00524 (inactive)
- log fold change Tl+ flux (R275C/beta1): -0.0059 (inactive)
- log fold change Tl+ flux (R275C/beta2Delta): -0.00567 (inactive)
- log fold change Tl+ flux (R275C/beta4): 0.0164 (inactive)
- log fold change Tl+ flux (R275C/Slo1WT/beta2): 0.0279 (inactive)

SMILES: CN(C)CCC[C@@]1(c2ccc(F)cc2)OCc2cc(C#N)ccc21
- parasite load remaining [13]: 78.9% (inactive) and 44.8% (inactive)
- viability [13]: 63.5% and 102%
- fluorescence ratio [3]: 1.05 (inactive)
- mean signal [4]: 287 (inactive)
- z-score [5]: 0.15 (inactive) and 0.43 (inactive)
- log fold change Tl+ flux (F380Y/beta1): -0.0013 (inactive)
- log fold change Tl+ flux (F380Y/beta4): 0.042 (inactive)
- log fold change Tl+ flux (R275C): -0.0846 (inactive)
- log fold change Tl+ flux (R275C/beta1): 0.0547 (inactive)
- log fold change Tl+ flux (R275C/beta2Delta): 0.0841 (inactive)
- log fold change Tl+ flux (R275C/beta4): 0.0144 (inactive)
- log fold change Tl+ flux (R275C/Slo1WT/beta2): 0.0208 (inactive)

SMILES: NC(=O)N1c2ccccc2C=Cc2ccccc21
- inhibition [6]: 9.92%
- score [7]: 1.24
- rescue above control [8]: -11.1
- cytochrome c release ratio [9]: 1.51
- inhibition of aggregation [10]: 83.1%
- glutamate uptake change [11]: -6.72%
- aggregation suppression score [12]: 1.82
- survival [1]: 26.6 (inactive)
- inhibition [2]: -1% (inactive)
- fluorescence ratio [3]: 1.03 (inactive)
- mean signal [4]: 259 (inactive)
- z-score [5]: 0.21 (inactive) and 0.34 (inactive) and 0.265 (inactive)
- log fold change Tl+ flux (F380Y/beta1): -0.00275 (inactive)
- log fold change Tl+ flux (F380Y/beta4): -0.00351 (inactive)
- log fold change Tl+ flux (R275C): 0.0472 (inactive)
- log fold change Tl+ flux (R275C/beta1): 0.00405 (inactive)
- log fold change Tl+ flux (R275C/beta2Delta): 0.0457 (inactive)
- log fold change Tl+ flux (R275C/beta4): -0.0824 (inactive)
- log fold change Tl+ flux (R275C/Slo1WT/beta2): -0.0474 (inactive)

Reference: PubChem BioAssay
